Compound activity: PubChem, National Center for Advancing Translational Sciences (NCATS)
In the library only some 3.4% were active in any assay of this set; here they are far more common.
AmpC detergent: qHTS Inhibitors of AmpC Beta-Lactamase (assay with detergent); AmpC hydrolysis of nitrocefin, absorbance 480 nm, 0.01% Triton; Potency, µM (doses to about 114 µM), without a hit: at the highest dose activity change, negative = inhibition, hits mostly inhibitors; 370,000 compounds, 0.041% hits; P00811;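 also: 0% = no-compound wells and -100% = no-enzyme wells; nearly all actives have a fitted effect of over 25% in size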
Target sequence (P00811 whole entry, looked up): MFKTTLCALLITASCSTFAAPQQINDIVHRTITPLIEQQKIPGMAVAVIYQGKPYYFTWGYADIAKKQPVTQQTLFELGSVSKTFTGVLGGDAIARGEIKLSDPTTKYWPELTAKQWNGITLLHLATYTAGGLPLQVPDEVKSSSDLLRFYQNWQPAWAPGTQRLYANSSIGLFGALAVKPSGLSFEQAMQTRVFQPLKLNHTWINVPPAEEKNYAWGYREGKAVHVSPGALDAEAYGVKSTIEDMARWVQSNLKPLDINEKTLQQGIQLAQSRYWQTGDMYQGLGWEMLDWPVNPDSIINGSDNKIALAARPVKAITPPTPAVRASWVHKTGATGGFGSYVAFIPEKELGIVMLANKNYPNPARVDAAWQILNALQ
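20 mM phosphate pH 7.0 + 0.01% (detergent screen) or 0.0001% Triton X-100; 5.3 nM AmpC reagent; cpd preinc 15 min RT; nitrocefin (800 uM stock) to start; A480 q20 s × 4 min; Activity was normalised to no-enzyme and no-compound control wells.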
AmpC inh no detg: qHTS Inhibitors of AmpC Beta-Lactamase (assay without detergent) | P00811 | AmpC nitrocefin hydrolysis, absorbance 480 nm, 0.0001% Triton | Potency, µM (highest dose often 57.1 µM), for the others: at the highest dose activity change, negative = inhibition, usual class: inhibitors | 330,000 compounds, 0.52% hits | AID 485341, 2010;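 also: plate controls were no compound for no effect and no enzyme for full effect; nearly all actives have a fitted effect of over 20% in size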
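20 mM phosphate pH 7.0 + 0.01% (detergent screen) or 0.0001% Triton X-100; 5.3 nM AmpC reagent; cpd preinc 15 min RT; nitrocefin (800 uM stock) to start; A480 q20 s × 4 min; Activity was normalised to no-enzyme and no-compound control wells.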
RE007 growth inh: qHTS Assay for Inhibitors of the HIV-1 protein Vpr; S. pombe RE007 Vpr strain, BacTiter-Glo ATP luminescence, 24 h; AID 651644, 2012; 360,000 compounds, 0.21% hits; Potency, µM (series often up to 92.2 µM), for inactives: at the top dose activity change, negative = less growth, actives largely listed as inhibitors; active = well fitted falling curve with a large enough effect; inconclusive = small, poorly fitted or top-dose-only effect; inactive = no such curve, though single readings can be large or run the other way; also: nearly all actives have a fitted effect of over 50% in size
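Fission yeast strain RE007, carrying one chromosomally integrated HIV-1 vpr copy, was seeded at OD 0.01 in PMG+AL medium with 23 nL pinned compound. After 24 h at 30 °C and 99% humidity, viability was read by BacTiter-Glo luminescence.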
FBPA Giardia inh: qHTS Assay for Inhibitors of Fructose-1,6-bisphosphate Aldolase from Giardia Lamblia | A8B2U2 | purified Giardia FBPA | Potency, µM (series often up to 59.6 µM), for inactives: at the highest dose activity, negative = inhibition, hits mostly inhibitors | 290,000 compounds, 0.71% hits; also: nearly all actives have a fitted effect of over 55% in size
Target sequence (A8B2U2 whole entry, looked up): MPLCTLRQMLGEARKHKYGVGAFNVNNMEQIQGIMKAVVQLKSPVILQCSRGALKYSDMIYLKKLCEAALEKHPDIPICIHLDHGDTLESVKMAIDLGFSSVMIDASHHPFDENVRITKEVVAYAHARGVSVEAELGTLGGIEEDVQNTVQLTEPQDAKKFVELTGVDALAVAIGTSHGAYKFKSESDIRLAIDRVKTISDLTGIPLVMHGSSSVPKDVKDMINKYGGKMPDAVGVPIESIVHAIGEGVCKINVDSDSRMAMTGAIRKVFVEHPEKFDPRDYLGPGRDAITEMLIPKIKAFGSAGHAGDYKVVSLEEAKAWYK
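40 nM FBPA preincubated 10 min at RT with compound (up to 57.5 uM final), then substrate plus GAPDH/TPI/NAD/arsenate coupling and diaphorase/resazurin added. Fluorescence read after 20 min at RT, 525/598 nm.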
Sm TGR block: qHTS Assay for the Inhibitors of Schistosoma Mansoni Peroxiredoxins; 360,000 compounds, 3% hits; purified TGR, DTNB reduction, TNB absorbance 405 nm; Potency, µM (highest dose often 114 µM), inactives show at the highest dose activity change, negative = inhibition, usual class: inhibitors; AID 485364, 2010; also: nearly all actives have a fitted effect of over 60% in size
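Kinetic colorimetric format: TGR-catalysed, NADPH-driven DTNB reduction monitored via TNB absorbance. Enzyme dispensed at 20 nM; compound exposure 15 min at room temperature before reaction start.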
Active calls of the source: *; ? = inconclusive; · = not tested or not shown. Unless noted, calls follow the shape of the dose curve; as a rule, active = well fitted curve in the direction sought with a large enough effect; inconclusive = small, poorly fitted or top-dose-only effect, or another doubt; inactive = no such curve, though single readings can be large; an effect the other way counts as inactive or inconclusive. Unless noted, % is scaled to controls: 0 for no effect and ±100 for the full control effect; potency is read from the fitted curve at half-maximal effect.

SMILES | AmpC detergent | AmpC inh no detg | RE007 growth inh | FBPA Giardia inh | Sm TGR block
CC[C@]12c3[nH]c4ccc(OC)cc4c3CCN1C(=O)C(CC(=O)NC/C=C(\C)CCC=C(C)C)C[C@@H]2C(=O)N1CCN(C(=O)C2CC2)CC1 (stereo not given in full) | · | 261% | -11% | · | ·
C/C(CS(=O)(=O)c1ccccc1)=N\O | 2% | -2% | 2% | 0% | ·
COc1ccccc1-c1nc2c(c(SCc3cccc(Cl)c3)n1)Cc1c(CO)cnc(C)c1O2 | 18% | · | · | · | -2%
CCC(c1nnnn1Cc1ccco1)N(Cc1ccccc1OC)Cc1cc2cc(C)ccc2[nH]c1=O (stereo not given) | -16% | -46% | 7% | -8% | -21%
CS(=O)(=O)c1ccc2c(c1)sc1nc(=O)c(/C=C3/C=CC(=O)C(O)=C3)c(N)n12 | 2% | -52% | -16% | ? | 45µM*
COc1ccc(NC(=O)/C=C/c2ccc(C)o2)cc1S(=O)(=O)N1CCOCC1 | ? | -13% | -5% | -14% | 18µM*
CCOC(=O)N1CCC(NC(=O)CS(=O)Cc2nc(-c3ccc(C)cc3)oc2C)CC1 (stereo not given) | 4% | 35% | -5% | · | 45µM*
Cc1ccc(CCNCc2c(C(=O)O)c(C)n(-c3ccccc3)c2C)cc1 | 0% | -2% | -4% | -16% | ?
Cc1cc(CC(C)C)n(-c2nc3ccccc3c(=O)n2OCc2ccccc2)n1 | ? | 13% | -23% | -1% | 5%
O=C(CCN1CCN(C(=O)c2ccccc2)CC1)c1ccc(Br)cc1 | 2% | 80% | 28µM* | -6% | 0.32µM*
CCN(CC)c1ccc(S(=O)(=O)N2CCOCC2)cc1NC(=O)COC(=O)/C=C/c1ccccc1 | · | · | 6% | · | ·
COC(=O)c1cc(Cl)ccc1NCC(N)c1ccccc1 (stereo not given) | · | · | -13% | · | ·
COC(=O)c1cccc(Cn2c(Cl)c(/C=N/NC(=O)c3ccccc3Cl)sc2=O)c1 | -12% | -42% | 9% | -4% | ?
Cc1cc(NCCCn2ccnc2)n2nc(-c3ccc(Cl)cc3)cc2n1 | -6% | 229% | -4% | -4% | ·
COc1cccc(NC(=O)Cn2c(=O)n(-c3ccc(Cl)cc3)c(=O)c3sc4ccccc4c32)c1 | 8% | · | · | · | ?
COc1cc(OC)c(C2Nc3cccc4cccc(c34)N2)c(OC)c1 | -6% | 70% | -8% | -19% | ?
Cc1cc(C)cc(NC(=O)CSc2nc3c(c(=O)n2C)SC(C)C3)c1 (stereo not given) | ? | -28% | -10% | 0% | 4%
COc1ccc(S(=O)(=O)NNC(=O)c2ccc(-n3c(C)ccc3C)cc2)cc1 | -15% | -50% | 4% | -8% | 10µM*
CCS(=O)(=O)c1ncc(Cl)c(C(=O)Nc2ccccc2OC)n1 | -15% | -14% | 13% | 16% | 0%
O=C1CC2(CCOCC2)Oc2ccc3ccccc3c21 | · | · | -4% | · | ·
OC[C@@H]1CN(Cc2cccc(C(F)(F)F)c2)C[C@H](n2cnc3c(NCc4ccncc4)ncnc32)O1 | · | · | -2% | · | ·
CCCn1c(/C=C/c2ccco2)nc2ccccc21 | -6% | -18% | -4% | -16% | 20µM*
CS(=O)(=O)c1ccc(S(=O)CC(=O)OCc2ccccc2)c([N+](=O)[O-])c1 (stereo not given) | -11% | -6% | -17% | ? | 2.5µM*
CCOc1ccc(-c2n[nH]c(C(=O)NN)c2C)cc1 | -12% | 28µM* | 24% | 5% | -7%
C[C@@H]1O[C@@H](O[C@H]2CC[C@@H](O[C@H]3[C@H](O)C[C@H](c4ccc5c(c4O)C(=O)C4=C(C5=O)[C@@]5(O)C(=O)C[C@](C)(O[C@H]6CC[C@H](O[C@H]7C=CC(=O)[C@H](C)O7)[C@H](C)O6)C[C@@]5(O)C=C4)O[C@@H]3C)O[C@H]2C)C=CC1=O | · | · | · | 7.1µM* | ·
SMILES | AmpC detergent | AmpC inh no detg | RE007 growth inh | FBPA Giardia inh | Sm TGR block
CN(CCc1ccccn1)S(=O)(=O)c1ccccc1F | ? | -8% | 8% | 18% | 5%
Cc1ccc(S(=O)(=O)CCC(=O)c2ccc(F)cc2)cc1 | 7% | -10% | -26% | 4% | -17%
COC(=O)CCNc1n[nH]c(=O)[nH]c1=O | -16% | -10% | 0% | 1% | -2%
CCOc1ccccc1NC(=O)Cn1nc(-c2ccco2)ccc1=O | -12% | -34% | 19% | -5% | 16µM*
O=C(Nc1ccncc1)Nc1ccc(Br)cc1Cl | ? | 7.9µM* | -2% | 5% | -1%
CC(C)Cn1c(C(C)C)nc([N+](=O)[O-])c1S(=O)(=O)c1ccc(F)cc1 | 3% | 14% | 5% | 2% | 1.8µM*
CCCCn1c(N)c(N(CCOC)C(=O)CSCc2c(C)noc2C)c(=O)[nH]c1=O | 0% | 10% | -22% | · | 79µM*
O=c1oc2ccccc2c(O)c1Cc1c(O)c2ccccc2oc1=O | · | · | · | 0% | ·
O=C(CSc1oc(-c2ccco2)nc1S(=O)(=O)c1ccc(Cl)cc1)NCC1CCCO1 (stereo not given) | -5% | 22% | -7% | -9% | 50µM*
CCc1nc2ccc(C(=O)NCc3ccco3)cc2nc1CC | 3% | -11% | -3% | 2% | 28µM*
O=C(Nc1ccc(F)c(Cl)c1)C1CCCN(c2ncnc3onc(-c4ccc(F)cc4)c23)C1 (stereo not given) | -7% | · | · | · | 50µM*
COc1ccc(NC(=O)CN2C(=O)NC(C)(C3CCCCC3)C2=O)c(OC)c1 (stereo not given) | 4% | -4% | 3% | · | -4%
Cc1ccc(C)c(-c2csc(NC(=O)C3=COCCO3)n2)c1 | -11% | -15% | 25µM* | · | 0%
CCC(C)(C)n1nnnc1C(c1cc2cc(C)ccc2[nH]c1=O)N1CCCC1 (stereo not given) | 2% | -28% | -12% | -20% | 20µM*
O=C(CSc1ccc(-c2ccco2)nn1)c1ccc(F)cc1 | ? | -29% | -11% | -25% | 20µM*
Cc1cc(C)c(NC(=O)CSc2nc3c(c(=O)n2C)SC(C)C3)c(C)c1 (stereo not given) | -19% | 3.2µM* | -8% | 1% | 1%
Cc1ccccc1OCCN1C(=O)C(=O)c2cccc(C)c21 | -15% | -21% | -2% | -5% | -5%
Cc1ccc(-n2cc(C(=O)Oc3cccc(C)c3)c3ccccc3c2=O)cc1 | 6% | · | · | · | 7%
COC(=O)C(=Cc1ccccc1[N+](=O)[O-])C(=O)OC | ? | -4% | -2% | -4% | 7.1µM*
